From PubChem BioAssay (NCATS) come the findings set out here.

Where “and” joins values, the source holds several entries; their conditions need not be identical. Equal entries are not always repeated. Results filed as inconclusive are left out. Values without a mark were called inactive. Calls of active or inactive are those of the source. Calls follow the shape of the dose curve; as a rule, active = well fitted curve in the direction sought with a large enough effect; inconclusive = small, poorly fitted or top-dose-only effect, or another doubt; inactive = no such curve, though single readings can be large; an effect the other way counts as inactive or inconclusive.

Test [1] is described as follows: Viability qHTS for spleen associated tyrosine kinase inhibitor (SYKi) drug resistant MV4-11 cells (AID 1963824). Also: nearly all actives have a fitted effect of over 35% in size. In a few lines: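 CellTiter-Glo luminescence, read 10 min after reagent addition, reports viability after a 72 hr compound exposure. Cells are an MV4-11 line made resistant to SYK inhibition, seeded at 500 per well onto compound-containing plates.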
Test [2] can be described thus: Quantitative highthroughput screen to assess conditional lethalithy of NOMO1 cells grown in RPMI1640 with untreated serum (RPMI+s) (AID 1963876). Also: nearly all actives have a fitted effect of over 35% in size.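 As to Viability: 100% = DMSO wells and 0% = empty wells without cells.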 In a few lines:
(§1)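 Each medium arm—HPLM with 10% dialyzed FBS, or RPMI1640 with 5 mM glucose and 10% untreated or dialyzed FBS—was screened against an 11-point, 3-fold compound titration for 48 h at 37 °C, with CellTiter-Glo luminescence as endpoint.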

A short description of test [3]: Quantitative highthroughput screen to assess conditional lethalithy of NOMO1 cells grown in RPMI1640 with dialyzed fetal bovine serum (RPMI+ds) (AID 1963877). Also: nearly all actives have a fitted effect of over 30% in size.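 As to Viability: series mostly up to about 46 µM; 100% = DMSO control wells and 0% = empty wells.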 Summed up:
as §1

The nature of test [4]: Quantitative highthroughput screen to assess conditional lethalithy of NOMO1 cells grown in Human Plasma-Like Medium with dialyzed fetal bovine serum (HPLM+ds) (AID 1963878). Also: nearly all actives have a fitted effect of over 35% in size.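 As to Viability: 100% = DMSO wells and 0% = empty wells on each plate.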 In a few lines:
as §1

Test [5] can be described thus: Quantitative highthroughput screen to assess conditional lethalithy of P12 Ichikawa cells grown in Human Plasma-Like Medium with dialyzed fetal bovine serum (HPLM+ds) (AID 1963879). Also: nearly all actives have a fitted effect of over 35% in size. As to Viability: series mostly up to about 46 µM. Particulars: Potency: viability. In a few lines: as §1
A short description of test [6]: Quantitative highthroughput screen to assess conditional lethalithy of SEM cells grown in Human Plasma-Like Medium with dialyzed fetal bovine serum (HPLM+ds) (AID 1963882). Also: nearly all actives have a fitted effect of over 35% in size. As to Viability: series mostly up to about 46 µM. In a few lines:
as §1

A short description of test [7]: Quantitative highthroughput screen to assess conditional lethalithy of SEM cells grown in RPMI1640 with unreated serum (RPMI+s) (AID 1963883). Also: nearly all actives have a fitted effect of over 35% in size.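 As to Viability: 100% = DMSO wells and 0% = empty wells without cells.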 In a few lines: as §1
The nature of test [8]: Quantitative highthroughput screen to assess conditional lethalithy of SEM cells grown in RPMI1640 with dialyzed fetal bovine serum (RPMI+ds) (AID 1963884). Also: nearly all actives have a fitted effect of over 35% in size.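 As to Viability: series mostly up to about 46 µM; 100% = DMSO control wells and 0% = empty wells without cells.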 In a few lines:
as §1

Test [9] can be described thus: Quantitative highthroughput screen to assess conditional lethalithy of P12 Ichikawa cells grown in RPMI1640 with untreated serum (RPMI+s) (AID 1963881). Also: nearly all actives have a fitted effect of over 35% in size.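 As to Viability: series mostly up to about 46 µM; 100% = DMSO wells and 0% = empty wells without cells.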 The following applies: Potency: viability. In a few lines:
as §1

Test [10] in a line: Quantitative highthroughput screen to assess conditional lethalithy of P12 Ichikawa cells grown in RPMI1640 with dialyzed fetal bovine serum (RPMI+ds) (AID 1963880). Also: nearly all actives have a fitted effect of over 35% in size.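 As to Viability: 100% = DMSO wells and 0% = empty wells on each plate.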 The following applies: Potency: P12-Ichikawa viability. In a few lines: as §1
Test [11] is described as follows: Cellular viability qHTS for adrenocortical cancer (ACC) cell line SW-13 (AID 1963989). Also: nearly all actives have a fitted effect of over 65% in size.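 As to activity (max response): cells grown in serum-free medium with ITS supplement; % is scaled to controls: 0 for no effect and ±100 for the full control effect.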 The following applies: SW-13 ACC cells viability, CellTiter-Glo, 48 h; activity (max response): stronger effect = lower value. In a few lines:
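Here, serum-free SW-13 cultures were dosed up to 46 uM. Following 48 h, ATP-dependent luminescence (CellTiter-Glo) reported viable cells, and logistic modeling produced IC50 values.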
Background: qHTS replaces the single test concentration by a dilution series.

Test [12] is described as follows: Cellular viability qHTS for adrenocortical cancer (ACC) cell line NCI-H295R (AID 1963990). Also: nearly all actives have a fitted effect of over 60% in size. Summed up: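 Viability of NCI-H295R after 48 h of treatment (final up to 46 uM) measured through cellular ATP luminescence.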
Potency is read from the fitted curve at half-maximal effect.

Take `O=C(NOC[C@H](O)CO)c1ccc(F)c(F)c1Nc1ccc(I)cc1F`: the Potency in test [1] is 0.164 µM (active); in [2], 0.187 µM (active); in test [3], 0.0332 µM (active); in test [4] it was 0.148 µM (active); in [5], 20.9 µM (active); in test [6], 7.43 µM (active). Besides, the Potency in test [7] and in test [8] was 11.8 µM (active) in each case.

As for `NC(CO)C(=O)NNCc1ccc(O)c(O)c1O` (stereo unspecified), the Potency in [1] was 23.5 µM (active); in test [9] it was 26.4 µM (active). Further, the Potency entry in [2], in [3], in test [4] and in [6] was “inactive” in each case.

With `Cc1cc(Nc2ncc3c(n2)N(C)C(=O)N(c2cc(NC(=O)c4cccc(C(F)(F)F)c4)ccc2C)C3)n(C)n1`, the Potency was 0.0295 µM (active) in [1]; 1.66 µM (active) in test [2]; 1.18 µM (active) in test [3]; 1.18 µM (active) in test [4]; 16.6 µM (active) in [5]; 11.8 µM (active) in test [10]. Moreover, the Potency in test [6] was 0.469 µM (active); in test [7] it was 0.372 µM (active); in [8] it was 0.372 µM (active); in [11], 0.355 µM (active); in [12], 1.26 µM (active).

As for `CO[C@H]1C=CO[C@@]2(C)Oc3c(C)c(O)c4c(O)c(c5c(c4c3C2=O)NC2(CCN(CC(C)C)CC2)N=5)=NC(=O)C(C)=CC=C[C@H](C)[C@H](O)[C@@H](C)[C@@H](O)[C@@H](C)[C@H](OC(C)=O)[C@H]1C`, the Potency in test [1] was 18.4 µM (active). Also, the Potency entry in [2], in test [3], in test [4], in test [5], in [9] and in [6] was “inactive” throughout. Moreover, the Potency result in test [7] and in test [8] was “inactive” each time.

For `CC(C)n1cnc2c(NCCCCCCNC(=O)OC(C)(C)C)nc(NCCO)nc21`, the Potency in test [1] was 14.8 µM (active). In addition, the Potency entry in test [2], in test [3], in test [4] and in test [6] was “inactive” in each case.

For `Clc1ccc(COC(Cn2ccnc2)c2ccc(Cl)cc2Cl)c(Cl)c1` (stereo unspecified), the Potency in test [1] was 11.8 µM (active); in [11], 17.8 µM (active); in test [12], 10 µM (active). The Potency result in test [2], in [3], in [4] and in test [6] was “inactive” each time.

Turning to `CN(CCOc1ccc(CC2SC(=O)NC2=O)cc1)c1ccccn1` (stereo unspecified), the Potency in [1] is 13.3 µM (active). Moreover, the Potency entry in test [2], in [3], in test [4], in [5], in test [9] and in [6] was “inactive” throughout. In addition, the Potency result in [7], in [8] and in [12] was “inactive” in each case. Besides, the activity (max response) in [11] was -2.77% and -12.8%.

Turning to `C[C@H](c1ccc(F)cc1CCCC(=O)O)N(c1cc(F)ccc1F)S(=O)(=O)c1ccc(Cl)cc1`, the Potency in [1] is 18.6 µM (active). Moreover, the Potency result in test [2], in test [3], in test [4], in test [5], in test [10] and in [12] was “inactive” in each case. Moreover, in test [11], the activity (max response) is -23.1%.

With `Cc1cccc(-c2nn(C(=S)Nc3ccccc3)cc2-c2ccnc3ccccc23)n1`, in [1], the Potency is 18.6 µM (active). Moreover, the Potency entry in test [2], in test [3], in [4], in test [9], in test [6] and in test [12] was “inactive” throughout.

On to `Nc1ccn([C@@H]2O[C@H](CO)[C@@H](O)C2O)c(=O)n1` (stereo partly specified), for which the Potency in [1] is 1.86 µM (active); in [4] it was 1.18 µM (active). The Potency result in test [2], in [3], in [5], in [10], in test [9] and in test [12] was “inactive” each time.

As to `C=Cc1c(C)c2cc3nc(cc4[nH]c(cc5nc(cc1[nH]2)C(C)=C5CCC(=O)O)c(CCC(=O)OC)c4C)[C@@]1(C)C3=CC=C(C(=O)OC)[C@H]1C(=O)OC`, the Potency in [1] was 7.42 µM (active); in test [2], 14.8 µM (active); in test [3] it was 13.2 µM (active); in [4], 14.8 µM (active). In addition, the Potency entry in [5], in test [10], in test [6], in test [7] and in test [8] was “inactive” each time.

Turning to `O=C1C(Cl)=C(NCCN2CCOCC2)C(=O)c2ncccc21`, the Potency was 2.09 µM (active) in [1]; 10.5 µM (active) in [2]; 9.35 µM (active) in [3]; 14.8 µM (active) in test [4]; 20.9 µM (active) in test [10]; 23.5 µM (active) in test [9]. Further, the Potency in test [6] is 10.5 µM (active); in test [7], 4.69 µM (active); in [8], 7.43 µM (active); in test [11] it was 3.55 µM (active); in [12], 3.98 µM (active).

Turning to `Cc1ccc(Nc2cc(-c3cccc(N4C(=O)c5ccccc5C4=O)c3)ncn2)cc1NS(C)(=O)=O`, the Potency in test [1] was 16.6 µM (active). The Potency entry in test [2], in [3], in [4], in test [10], in test [9] and in [7] was “inactive” each time.

`N#CC(c1ccc(Cl)cc1)c1c(Cl)cc(-n2ncc(=O)[nH]c2=O)cc1Cl` (stereo unspecified): in test [1], the Potency is 26.3 µM (active). Besides, the Potency result in test [2], in test [3], in test [4], in test [9], in test [6] and in test [7] was “inactive” throughout. The Potency entry in [8] was “inactive”.

As for `Cc1ccccc1C(C(=O)NC1CCCCC1)N(C(=O)CNc1ccc(C#N)cc1)c1cccc(F)c1` (stereo unspecified), the Potency result in test [1], in [2], in test [3], in test [4], in [5] and in [6] was “inactive” throughout. Moreover, the Potency entry in test [7], in test [8] and in test [12] was “inactive” in each case. Moreover, in test [11], the activity (max response) was -0.757%.

In the case of `S=c1nc[nH]c2nc[nH]c12`, the Potency in [1] is 2.37 µM (active) and 833 nM (active); in test [3], 1.48 µM (active); in [4], 5.9 µM (active); in test [10], 0.743 µM (active); in test [11], 8.2 µM (active) and 15.8 µM (active); in [12], 2.06 µM (active) and 4.47 µM (active). Moreover, the Potency result in test [2] is “inactive”.

On to `CO[C@H]1C[C@@H]2CC[C@@H](C)[C@@](O)(O2)C(=O)C(=O)N2CCCC[C@@H]2C(=O)O[C@H]([C@@H](C)C[C@@H]2CC[C@H](O)[C@H](OC)C2)CC(=O)[C@H](C)C=C(C)[C@@H](O)[C@@H](OC)C(=O)[C@H](C)C[C@H](C)C=CC=CC=C1C`, for which the Potency in test [1] was 10.5 µM (active); in [12], 28.2 µM (active). Besides, the Potency entry in test [2], in [3] and in test [4] was “inactive” in each case.

As for `CN(Cc1cc(Br)cc(Br)c1N)C1CCCCC1`, the Potency in [1] was 10.6 µM (active). Further, the Potency entry in test [2], in [3], in test [5], in [10], in test [9] and in [6] was “inactive” each time. The Potency result in [7] and in [8] was “inactive” throughout.
